Screening data deposited in PubChem BioAssay by several laboratories.
This is a sample that favours compounds with a hit; in the whole collection about 3.8% have one here.
ADAM10 inh: inhibitors of human ADAM10; O14672; recombinant ADAM10, EDANS/DABCYL FRET peptide cleavage, 3 h; inhibition, % at 7 µM; actives 0.62% (n = 370,000); AID 720582;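 active = inhibition above a per-campaign cutoff equal to the mean of compounds falling between control-based bounds plus 3 SD, cut at about 20% in these data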;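 note: 0% = DMSO wells while the 100% control is not disclosed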
rRNA inh HTS: selective bacterial rRNA inhibition in E. coli; E. coli WT GFP vs humanized-ribosome RFP mutants, fluorescence, 24 h; hits give low values; DMSO median 0, no signal -100; AID 720706; GFP signal change (wild-type ribosome), % (concentration not given with the values); actives 1.6% (n = 350,000);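 active = significant combined selectivity score with lowered wild-type GFP, culture density cut under 30%, mutant RFP and density less affected; inactive = any of these conditions unmet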
KLK7 zymogen act: activators of human kallikrein-7 zymogen; P49862; purified proKLK7, EDANS-DABCYL substrate fluorescence; 100% is mature enzyme control, 0% vehicle; activation, % at 7 µM; actives 0.9% (n = 370,000);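 active = activation above the mean of all tested compounds plus 3 SD, computed per campaign excluding outliers beyond control limits, cut at about 13% in these data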
Target sequence (P49862 whole entry, looked up): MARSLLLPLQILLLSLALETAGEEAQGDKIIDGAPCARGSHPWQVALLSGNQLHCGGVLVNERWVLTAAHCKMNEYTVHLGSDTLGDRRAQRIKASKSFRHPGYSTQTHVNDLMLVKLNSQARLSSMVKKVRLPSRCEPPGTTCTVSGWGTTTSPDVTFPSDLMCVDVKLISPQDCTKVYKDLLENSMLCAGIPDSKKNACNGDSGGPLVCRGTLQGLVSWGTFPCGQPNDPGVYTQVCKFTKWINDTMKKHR
ADAM17 inh: ADAM17 inhibition, QFRET primary screen | P78536 | recombinant ADAM17, EDANS/DABCYL FRET peptide cleavage | inhibition, % at 6.95 µM | actives 0.83% (n = 370,000) | AID 720648;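 active = inhibition above the mean of compounds lying between control limits plus 3 SD, set per campaign, cut at about 8.5% in these data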;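 note: 0% = DMSO-only wells as the low control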
FGF22 binding: shifts melting point of recombinant human FGF22; recombinant FGF22 thermal shift, SYPRO orange fluorescence; percent of sucrose octasulfate shift, DMSO zero; actives 1.5% (n = 340,000); activity (Tm shift, normalised), % at 9.99 µM; Q9HCT0;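 active = mean Tm shift, scaled 0 neutral to 100 positive control, at about 1.3% or above, every replicate too, limit read from the data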
Target sequence (Q9HCT0 whole entry, looked up): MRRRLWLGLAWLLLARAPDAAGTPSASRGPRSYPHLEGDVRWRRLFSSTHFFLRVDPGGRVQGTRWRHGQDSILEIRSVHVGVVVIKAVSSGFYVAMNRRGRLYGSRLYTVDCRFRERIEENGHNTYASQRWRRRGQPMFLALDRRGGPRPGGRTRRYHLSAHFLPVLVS
proKLK7 act conf: proKLK7 activation, confirmation; actives 68% (n = 3,200); purified proKLK7, EDANS-DABCYL substrate fluorescence; scaled: vehicle 0, mature enzyme 100; shares compounds with KLK7 zymogen act; activation, % at 7 µM;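 active = activation, as change over the incubation, above the mean of all tested compounds plus 3 SD, cut at about 13% in these data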
EDANS interfere: optically interferes with EDANS-DABCYL signal, flagging KLK7 hits; EDANS-DABCYL substrate fluorescence interference, no enzyme, 4 h; solvent 0%, active enzyme control 100%; activation, % at 7 µM; AID 686952; actives 80% (n = 3,200); shares compounds with KLK7 zymogen act;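 active = activation above the all-compound mean plus 3 SD, ignoring values outside control-based bounds, cut at about 4.8% in these data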;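 note: value is the 4 h activation minus the activation read at time zero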
K7 EDANS ctr: counter-screen for kallikrein-7 activators: EDANS-DABCYL interference, dose response | EC50, µM | actives 20% (n = 250) | shares compounds with KLK7 zymogen act | AID 720493 | EDANS-DABCYL peptide fluorescence interference, no enzyme;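 active = compounds that raise the fluorescence signal in this interference counterscreen, with EC50 at or below 10 µM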;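 note: intact quenched peptide substrate alone read at 355 nm excitation and 520 nm emission; signal is fluorescence gain from T0 to T4 after four hours at room temperature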
Active calls of the source: *.

`CCn1cc(C2C(C(=O)Nc3ccc(Br)cn3)=C(C)NC3=C2C(=O)CCC3)c(C)n1` (stereo unspecified) gave ADAM10 inh inactive, KLK7 zymogen act 15.5*, ADAM17 inh -206.0, proKLK7 act conf 17.4* and EDANS interfere 17.1*.
`Cc1ccc2[nH]c3c(c2c1)SC(C)(C)CC3=O` gave ADAM10 inh -94.8, rRNA inh HTS -17.5, KLK7 zymogen act 15.3*, ADAM17 inh -37.2, FGF22 binding 0.3, proKLK7 act conf 12.7* and EDANS interfere 16.2*.
Screening C[C@@H]1CCCCO[C@@H](CN(C)C(=O)CCC(F)(F)F)[C@@H](C)CN([C@H](C)CO)C(=O)c2cc(NC(=O)c3ccncc3)ccc2O1 returned rRNA inh HTS -0.1 and FGF22 binding -0.1.
Screening CCc1cc2c3c(c(=O)oc2cc1O)CCCC3 returned ADAM10 inh inactive, KLK7 zymogen act 53.5*, ADAM17 inh inactive, proKLK7 act conf 61.7* and EDANS interfere 65.8*.
Nc1c(C(=O)NCC2CCCO2)c2nc3ccccc3nc2n1-c1ccccc1 (stereo unspecified) was read as ADAM10 inh inactive, KLK7 zymogen act -33.6 and ADAM17 inh inactive.
CC(=O)Nc1ccc2nc(-c3cccs3)[nH]c2c1 was read as ADAM10 inh inactive, KLK7 zymogen act 16.1*, ADAM17 inh inactive, proKLK7 act conf 35.9*, EDANS interfere 27.6* and K7 EDANS ctr 8.23*.
CCNc1cc2oc(=O)c(CN3CCOCC3)c(C)c2cc1C was read as ADAM10 inh inactive, KLK7 zymogen act 43.5*, ADAM17 inh inactive, proKLK7 act conf 69.4* and EDANS interfere 78.3*.
CCn1c(COc2ccc(C)cc2)nnc1SCC(=O)Nc1ccc(Oc2ccccc2)cc1 was read as ADAM10 inh -1.5, KLK7 zymogen act 0.6 and ADAM17 inh -1.3.
Screening CCOc1c2ccc(C(=O)NCc3ccco3)cc2nn1CCOC returned ADAM10 inh inactive, rRNA inh HTS 4.7, KLK7 zymogen act 18.1*, ADAM17 inh -155.7, FGF22 binding -0.2, proKLK7 act conf 23.7* and EDANS interfere 29.4*.
CC(C)CCNc1c(-c2cccs2)nc2ccccn12 was read as ADAM10 inh inactive, rRNA inh HTS -25.6*, KLK7 zymogen act 143.6*, ADAM17 inh -254.7, FGF22 binding 0.6, proKLK7 act conf -8.3 and EDANS interfere -19.3.
For O=C1CCCc2nc3c(cc21)C(O)Oc1ccccc1-3 (stereo unspecified) the results were ADAM10 inh inactive, rRNA inh HTS -7.1, KLK7 zymogen act 70.7*, ADAM17 inh -192.6, FGF22 binding -0.1, proKLK7 act conf 52.1* and EDANS interfere 64.8*.
Screening COc1ccc2c3c([nH]c2c1)[C@H](CO)N(Cc1ccccc1Cl)CC31CN(C(C)=O)C1 returned rRNA inh HTS -1.2 and FGF22 binding -0.2.
`CN(C)C(=O)[C@@H]1[C@@H](CO)[C@@H]2Cn3c(ccc(-c4ccncc4)c3=O)[C@H]1N2CC1CCCC1` gave rRNA inh HTS 1.6 and FGF22 binding -0.1.
Screening Cc1noc(C)c1S(=O)(=O)N(C)C[C@H]1Oc2ccc(NS(C)(=O)=O)cc2C(=O)N([C@H](C)CO)C[C@@H]1C returned rRNA inh HTS 5.3.
For COc1cc2c(cc1OC)CN(Cc1ccc(F)cc1)CC2 the results were ADAM10 inh inactive, rRNA inh HTS -2.6, KLK7 zymogen act 38.5*, ADAM17 inh -444.3, FGF22 binding 0.0, proKLK7 act conf 13.9* and EDANS interfere 17.9*.
`Cc1cc(=O)oc2cc(O)cc(O)c12` gave ADAM10 inh inactive, KLK7 zymogen act 65.8*, ADAM17 inh inactive, FGF22 binding 0.0, proKLK7 act conf 67.3* and EDANS interfere 76.4*.
Screening Cc1noc(C)c1S(=O)(=O)Nc1ccc2c(c1)C(=O)N([C@H](C)CO)C[C@H](C)[C@@H](CN(C)C(=O)NC1CCCCC1)OCCCC[C@H](C)O2 returned rRNA inh HTS 1.0 and FGF22 binding -0.4.
Screening CC(C)NC(=O)N(C)C[C@@H]1OCCCC[C@H](C)Oc2ccc(NS(=O)(=O)c3cccs3)cc2C(=O)N([C@H](C)CO)C[C@@H]1C returned rRNA inh HTS 0.1 and FGF22 binding -0.1.
Screening COc1ccc(NC(=O)c2cc(-c3ccco3)on2)cc1OC returned ADAM10 inh 0.1, rRNA inh HTS 10.1, KLK7 zymogen act 54.9*, ADAM17 inh -3.3, FGF22 binding -0.1, proKLK7 act conf 20.5*, EDANS interfere 4.8* and K7 EDANS ctr inactive.
For C[C@@H]1CN([C@@H](C)CO)C(=O)c2cccc(NC(=O)c3ccncc3)c2O[C@H]1CN(C)Cc1ccc(C(F)(F)F)cc1 the results were rRNA inh HTS -12.9 and FGF22 binding 0.0.
CCc1c(C)c2cc(Cl)c(O)c(CN(CC)CC)c2oc1=O was read as ADAM10 inh inactive, rRNA inh HTS -8.9, KLK7 zymogen act 53.0*, ADAM17 inh inactive, FGF22 binding 0.2, proKLK7 act conf 73.3* and EDANS interfere 83.2*.
`COc1ccc(C2=Nc3ccccc3C2(O)CCN2C(=O)c3ccccc3C2=O)cc1` (stereo unspecified) gave ADAM10 inh -32.3, rRNA inh HTS -1.9, KLK7 zymogen act 16.1*, ADAM17 inh -9.1, FGF22 binding 0.3, proKLK7 act conf 22.0* and EDANS interfere 22.4*.
For Cc1cc(NC(=O)COC(=O)CSc2nc3cc(Cl)ccc3n2Cc2ccccc2)no1 the results were ADAM10 inh -0.6, KLK7 zymogen act 12.8*, ADAM17 inh -1.5, proKLK7 act conf 3.5 and EDANS interfere 2.4.
CN1CCSc2ccc(C(=O)Nc3cc(F)ccc3F)cc21 was read as ADAM10 inh -239.6, rRNA inh HTS 2.6, KLK7 zymogen act 15.5*, ADAM17 inh -67.5, FGF22 binding -0.1, proKLK7 act conf 11.1 and EDANS interfere 12.2*.
